Assay results reported in the supplement of paper PMC10849652.
The full data set covers some 7,900 targets. This sample favours those with a hit. About 0.6% of all pairs of compound and target were hits. Unmarked numbers belong to inactive results.

Assays:
Test in all cases: log2 fold change, soluble protein after heating vs DMSO (PISA); higher = thermal stabilisation; K562 cells, 10 uM, 30 min; active = over 0.2 and 3.5 SD of the protein, either way, in both replicates (recomputed)
[1] = compound: CS(=O)(=O)c1ccc(-c2cnc(N)c(C(=O)Nc3ccccc3)n2)cc1
How it was run: (§1)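 Soluble protein was quantified by TMTpro 16plex LC-MS/MS after channel sums were equalised. It was obtained as the supernatant after 21,000xg for 90 min from pooled aliquots of K562 cells (2×10^6 cells/mL, 10 μM compound, 30 min) heated for 3 min across 48°C-58°C and extracted in PBS with 0.5% NP-40 at 4°C. Thermal stability values are relative to control samples and come from duplicates. They are given as log2 fold changes.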

crizotinib = compound: C[C@@H](Oc1cc(-c2cnn(C3CCNCC3)c2)cnc1N)c1c(Cl)ccc(F)c1Cl [crizotinib]
How it was run: as §1

[2] = compound: C[C@@H]1COCCN1C2=NC(=NC(=C2)C3(CC3)S(=O)(=O)C)C4=C5C=CNC5=CC=C4
How it was run: as §1

[3] = compound: C[C@H](C1=CC=C(C=C1)C(=O)NC2=C3C=CNC3=NC=C2)N
How it was run: as §1

gandotinib = compound: Cc1cc(Nc2cc(CN3CCOCC3)c3nc(C)c(Cc4ccc(Cl)cc4F)n3n2)n[nH]1 [gandotinib]
How it was run: as §1

tozasertib = compound: Cc1cc(Nc2cc(N3CCN(C)CC3)nc(Sc3ccc(NC(=O)C4CC4)cc3)n2)n[nH]1 [tozasertib]
How it was run: as §1

doramapimod = compound: Cc1ccc(-n2nc(C(C)(C)C)cc2NC(=O)Nc2ccc(OCCN3CCOCC3)c3ccccc23)cc1 [doramapimod]
How it was run: as §1

ispinesib = compound: Cc1ccc(C(=O)N(CCCN)[C@@H](c2nc3cc(Cl)ccc3c(=O)n2Cc2ccccc2)C(C)C)cc1 [ispinesib]
How it was run: as §1

bafetinib = compound: Cc1ccc(NC(=O)c2ccc(CN3CC[C@H](N(C)C)C3)c(C(F)(F)F)c2)cc1Nc1nccc(-c2cncnc2)n1 [bafetinib]
How it was run: as §1

[4] = compound: Cc1cccc(CC(=O)N2CCc3c2ccc(-c2cn(C)c4ncnc(N)c24)c3F)n1
How it was run: as §1

nilotinib = compound: Cc1cn(-c2cc(NC(=O)c3ccc(C)c(Nc4nccc(-c5cccnc5)n4)c3)cc(C(F)(F)F)c2)cn1 [nilotinib]
How it was run: as §1

[5] = compound: Cc1nc(Nc2n[nH]c3c2CN(C(=O)N[C@H](CN(C)C)c2ccccc2)C3(C)C)c2sccc2n1
How it was run: as §1

[6] = compound: Cc1ncc(-c2ccnc(Nc3ccc(S(C)(=O)=O)cc3)n2)n1C(C)C
How it was run: as §1

[7] = compound: Cn1cc(-c2ccc3c(c2)CCN3C(=O)Cc2cccc(C(F)(F)F)c2)c2c(N)ncnc21
How it was run: as §1

[8] = compound: Cn1cc(-c2ccc3nnc(C(F)(F)c4ccc5ncccc5c4)n3n2)cn1
How it was run: as §1

mubritinib = compound: FC(F)(F)c1ccc(/C=C/c2nc(COc3ccc(CCCCn4ccnn4)cc3)co2)cc1 [mubritinib]
How it was run: as §1

duvelisib = compound: C[C@H](Nc1ncnc2nc[nH]c12)c1cc2cccc(Cl)c2c(=O)n1-c1ccccc1 [duvelisib]
How it was run: as §1

[9] = compound: Cc1cc(SCc2sc(-c3ccc(C(F)(F)F)cc3)nc2C)ccc1OCC(=O)O
How it was run: as §1

dasatinib = compound: Cc1nc(Nc2ncc(C(=O)Nc3c(C)cccc3Cl)s2)cc(N2CCN(CCO)CC2)n1 [dasatinib]
How it was run: as §1

tipifarnib = compound: Cn1cncc1[C@@](N)(c1ccc(Cl)cc1)c1ccc2c(c1)c(-c1cccc(Cl)c1)cc(=O)n2C [tipifarnib]
How it was run: as §1

Chain of UniProt Q2TAL8 (Q2TAL8 whole entry, looked up): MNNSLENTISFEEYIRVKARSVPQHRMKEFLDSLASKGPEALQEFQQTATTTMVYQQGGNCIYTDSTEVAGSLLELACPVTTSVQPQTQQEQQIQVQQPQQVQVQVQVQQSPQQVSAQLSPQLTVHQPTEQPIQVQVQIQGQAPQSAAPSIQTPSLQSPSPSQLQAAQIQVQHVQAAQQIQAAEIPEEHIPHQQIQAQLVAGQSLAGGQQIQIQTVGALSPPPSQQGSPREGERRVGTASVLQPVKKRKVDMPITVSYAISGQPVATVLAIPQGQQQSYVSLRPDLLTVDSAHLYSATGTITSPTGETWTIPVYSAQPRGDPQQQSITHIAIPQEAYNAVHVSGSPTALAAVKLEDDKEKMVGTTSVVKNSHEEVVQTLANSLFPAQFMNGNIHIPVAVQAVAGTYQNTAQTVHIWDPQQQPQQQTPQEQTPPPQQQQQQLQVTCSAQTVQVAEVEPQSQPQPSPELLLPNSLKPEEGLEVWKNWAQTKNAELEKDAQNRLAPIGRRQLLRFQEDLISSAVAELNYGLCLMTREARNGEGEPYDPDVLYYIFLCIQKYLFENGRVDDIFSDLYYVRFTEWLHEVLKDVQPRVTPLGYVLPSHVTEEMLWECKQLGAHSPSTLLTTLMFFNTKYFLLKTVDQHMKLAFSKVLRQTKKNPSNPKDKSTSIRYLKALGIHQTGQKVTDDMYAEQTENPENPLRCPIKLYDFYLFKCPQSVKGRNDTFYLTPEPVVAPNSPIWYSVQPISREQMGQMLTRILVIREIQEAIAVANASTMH
Chain of UniProt O00625 (O00625 whole entry, looked up): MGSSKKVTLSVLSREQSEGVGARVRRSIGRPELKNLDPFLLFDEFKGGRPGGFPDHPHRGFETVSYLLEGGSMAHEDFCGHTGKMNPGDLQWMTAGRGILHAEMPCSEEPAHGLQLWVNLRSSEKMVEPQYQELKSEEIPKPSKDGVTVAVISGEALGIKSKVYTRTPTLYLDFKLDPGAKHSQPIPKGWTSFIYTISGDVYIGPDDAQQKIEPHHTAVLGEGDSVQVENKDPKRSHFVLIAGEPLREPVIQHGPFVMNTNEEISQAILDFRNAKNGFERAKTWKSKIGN
Chain of UniProt P43686 (P43686 whole entry, looked up): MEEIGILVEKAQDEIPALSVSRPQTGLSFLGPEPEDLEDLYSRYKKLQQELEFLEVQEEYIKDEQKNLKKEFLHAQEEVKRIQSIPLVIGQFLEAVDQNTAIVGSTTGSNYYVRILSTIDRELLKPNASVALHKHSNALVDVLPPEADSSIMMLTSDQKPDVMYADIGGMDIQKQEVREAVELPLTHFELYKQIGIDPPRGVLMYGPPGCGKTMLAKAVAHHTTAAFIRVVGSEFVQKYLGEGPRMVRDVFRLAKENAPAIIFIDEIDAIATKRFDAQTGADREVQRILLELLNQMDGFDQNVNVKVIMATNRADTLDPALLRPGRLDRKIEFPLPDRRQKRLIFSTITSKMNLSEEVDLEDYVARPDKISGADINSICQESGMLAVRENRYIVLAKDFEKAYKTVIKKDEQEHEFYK
Chain of UniProt O00329 (O00329 whole entry, looked up): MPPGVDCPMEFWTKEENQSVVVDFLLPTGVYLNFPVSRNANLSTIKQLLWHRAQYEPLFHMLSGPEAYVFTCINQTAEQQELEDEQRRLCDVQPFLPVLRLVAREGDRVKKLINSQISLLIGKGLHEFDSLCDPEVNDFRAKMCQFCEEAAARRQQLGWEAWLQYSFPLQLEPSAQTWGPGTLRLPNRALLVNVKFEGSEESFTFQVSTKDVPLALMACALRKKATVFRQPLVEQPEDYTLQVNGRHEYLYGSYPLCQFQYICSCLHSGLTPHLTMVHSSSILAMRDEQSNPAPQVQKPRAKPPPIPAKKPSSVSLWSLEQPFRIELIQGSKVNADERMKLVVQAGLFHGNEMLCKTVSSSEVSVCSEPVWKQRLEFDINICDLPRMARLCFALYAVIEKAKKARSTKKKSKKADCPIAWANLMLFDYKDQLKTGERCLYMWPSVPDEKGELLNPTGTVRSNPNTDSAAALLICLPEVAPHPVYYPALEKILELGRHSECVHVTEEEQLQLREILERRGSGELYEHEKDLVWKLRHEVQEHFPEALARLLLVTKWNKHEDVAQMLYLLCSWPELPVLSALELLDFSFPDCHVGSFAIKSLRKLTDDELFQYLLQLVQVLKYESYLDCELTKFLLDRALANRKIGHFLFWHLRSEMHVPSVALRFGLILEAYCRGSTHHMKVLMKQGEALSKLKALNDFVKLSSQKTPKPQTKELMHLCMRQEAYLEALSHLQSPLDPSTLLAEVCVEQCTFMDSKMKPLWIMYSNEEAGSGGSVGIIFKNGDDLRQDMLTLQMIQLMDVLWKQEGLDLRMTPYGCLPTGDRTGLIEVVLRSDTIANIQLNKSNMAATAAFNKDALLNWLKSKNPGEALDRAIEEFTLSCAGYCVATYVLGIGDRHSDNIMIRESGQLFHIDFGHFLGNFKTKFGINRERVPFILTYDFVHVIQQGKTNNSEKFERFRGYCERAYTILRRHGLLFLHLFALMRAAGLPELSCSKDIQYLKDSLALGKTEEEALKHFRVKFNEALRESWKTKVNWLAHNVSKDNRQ
Chain of UniProt Q9BRP1 (Q9BRP1 whole entry, looked up): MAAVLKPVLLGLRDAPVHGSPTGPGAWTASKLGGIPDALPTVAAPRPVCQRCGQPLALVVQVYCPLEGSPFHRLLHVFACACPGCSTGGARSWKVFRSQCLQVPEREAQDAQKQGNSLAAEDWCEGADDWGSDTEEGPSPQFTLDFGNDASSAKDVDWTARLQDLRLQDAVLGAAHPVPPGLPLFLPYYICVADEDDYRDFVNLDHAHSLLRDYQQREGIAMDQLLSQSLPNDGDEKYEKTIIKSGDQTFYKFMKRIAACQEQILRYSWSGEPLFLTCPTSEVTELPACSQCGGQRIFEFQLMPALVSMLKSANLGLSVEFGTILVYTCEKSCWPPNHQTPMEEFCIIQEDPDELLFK
Chain of UniProt Q86TB9 (Q86TB9 whole entry, looked up): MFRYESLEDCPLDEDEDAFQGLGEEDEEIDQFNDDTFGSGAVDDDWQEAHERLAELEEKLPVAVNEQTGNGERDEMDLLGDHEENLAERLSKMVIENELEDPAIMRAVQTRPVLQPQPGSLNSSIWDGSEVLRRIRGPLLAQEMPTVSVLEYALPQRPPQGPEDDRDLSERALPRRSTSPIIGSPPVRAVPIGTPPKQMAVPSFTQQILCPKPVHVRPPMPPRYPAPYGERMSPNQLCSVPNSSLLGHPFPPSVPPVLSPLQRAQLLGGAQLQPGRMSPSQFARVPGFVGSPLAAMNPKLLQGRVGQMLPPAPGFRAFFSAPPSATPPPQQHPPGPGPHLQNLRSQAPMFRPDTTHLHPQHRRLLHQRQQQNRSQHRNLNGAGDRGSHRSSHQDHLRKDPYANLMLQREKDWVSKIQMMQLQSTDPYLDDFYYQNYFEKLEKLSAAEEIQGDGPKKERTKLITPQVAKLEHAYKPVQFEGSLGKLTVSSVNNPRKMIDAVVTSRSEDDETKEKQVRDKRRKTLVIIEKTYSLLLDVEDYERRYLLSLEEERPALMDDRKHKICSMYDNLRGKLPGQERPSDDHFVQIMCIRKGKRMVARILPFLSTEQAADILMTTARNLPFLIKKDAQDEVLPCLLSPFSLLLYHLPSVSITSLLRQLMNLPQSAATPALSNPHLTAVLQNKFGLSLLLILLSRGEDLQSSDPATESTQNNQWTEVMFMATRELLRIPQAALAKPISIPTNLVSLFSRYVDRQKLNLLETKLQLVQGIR
Chain of UniProt O43924 (O43924 whole entry, looked up): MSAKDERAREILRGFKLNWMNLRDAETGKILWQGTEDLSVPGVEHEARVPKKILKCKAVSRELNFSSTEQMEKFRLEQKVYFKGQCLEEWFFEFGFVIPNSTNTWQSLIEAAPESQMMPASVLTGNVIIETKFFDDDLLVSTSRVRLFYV
Chain of UniProt Q00577 (Q00577 whole entry, looked up): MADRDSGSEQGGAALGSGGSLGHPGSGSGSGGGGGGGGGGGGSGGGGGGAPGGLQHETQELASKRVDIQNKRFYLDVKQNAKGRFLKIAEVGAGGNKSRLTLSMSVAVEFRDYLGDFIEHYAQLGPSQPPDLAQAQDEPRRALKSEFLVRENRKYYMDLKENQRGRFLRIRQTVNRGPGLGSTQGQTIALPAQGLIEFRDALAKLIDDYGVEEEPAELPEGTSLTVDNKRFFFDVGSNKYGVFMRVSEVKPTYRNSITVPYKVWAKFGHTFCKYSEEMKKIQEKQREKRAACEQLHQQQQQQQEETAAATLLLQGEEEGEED
Chain of UniProt P11216 (P11216 whole entry, looked up): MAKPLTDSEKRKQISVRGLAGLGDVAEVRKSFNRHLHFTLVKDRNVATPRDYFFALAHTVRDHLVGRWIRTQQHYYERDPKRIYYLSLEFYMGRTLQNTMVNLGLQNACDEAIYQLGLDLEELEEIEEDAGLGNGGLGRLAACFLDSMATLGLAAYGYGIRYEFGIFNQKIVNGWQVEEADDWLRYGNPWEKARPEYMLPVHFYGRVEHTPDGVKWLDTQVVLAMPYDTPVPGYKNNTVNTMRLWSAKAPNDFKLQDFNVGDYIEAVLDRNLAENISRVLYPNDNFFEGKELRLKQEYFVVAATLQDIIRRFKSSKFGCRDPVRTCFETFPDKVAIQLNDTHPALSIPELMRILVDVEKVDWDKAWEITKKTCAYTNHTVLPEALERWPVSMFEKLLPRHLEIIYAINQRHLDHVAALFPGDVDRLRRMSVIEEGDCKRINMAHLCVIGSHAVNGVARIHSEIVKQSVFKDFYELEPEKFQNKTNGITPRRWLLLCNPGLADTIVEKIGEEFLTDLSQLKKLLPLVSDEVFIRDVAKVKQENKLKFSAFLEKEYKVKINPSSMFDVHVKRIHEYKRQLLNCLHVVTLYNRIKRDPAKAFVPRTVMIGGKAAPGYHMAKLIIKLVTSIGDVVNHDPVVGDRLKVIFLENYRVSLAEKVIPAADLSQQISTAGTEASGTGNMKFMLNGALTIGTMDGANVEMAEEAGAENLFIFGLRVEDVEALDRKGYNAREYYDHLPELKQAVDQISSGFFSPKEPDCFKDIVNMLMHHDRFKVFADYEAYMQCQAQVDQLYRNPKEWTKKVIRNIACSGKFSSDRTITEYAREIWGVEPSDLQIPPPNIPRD

Target	log2 fold change [1]	log2 fold change (crizotinib)	log2 fold change [2]	log2 fold change [3]	log2 fold change (gandotinib)	log2 fold change (tozasertib)	log2 fold change (doramapimod)	log2 fold change (ispinesib)	log2 fold change (bafetinib)	log2 fold change [4]	log2 fold change (nilotinib)	log2 fold change [5]	log2 fold change [6]	log2 fold change [7]	log2 fold change [8]	log2 fold change (mubritinib)	log2 fold change (duvelisib)	log2 fold change [9]	log2 fold change (dasatinib)	log2 fold change (tipifarnib)
PLCL1 (UniProt Q15111)	0.112	-0.03	0.074	-0.263	-0.14	-0.015	-0.08	-0.162	-0.045	0.039	-0.06	-0.197	-0.324	-0.116	0.028	-0.018				
QRICH1 (UniProt Q2TAL8)	-0.01	-0.2	0.07	0.016		0.171	-0.077	0.006	0.042		-0.093	-0.118	0.078	0.043	0.108	-0.01	0.143	0.014	-0.206	-0.159
PDCD2L (UniProt Q9BRP1)	-0.059	-0.048	-0.083	0.068	0.225	-0.007	-0.058	0.062	0.026	0.077	-0.137	0.035	-0.062	-0.022	0.015	0.018	0.053	0.097	-0.122	-0.13
PSMD12 (UniProt O00232)	0.053	0.009	-0.03	0.073	0.029	0.068	0.019	0.003	0.119	0.033	0.026	0.044	-0.001	-0.088	-0.022	-0.034	-0.053	0.057	0	0.019
PIR (UniProt O00625)	0.004	0.042	0.019	-0.085	0.048	0.027	0.095	0.045	-0.073	0.001	0.009	-0.006	-0.014	-0.003	0.028	0.11	0.013	0.057	-0.044	-0.069
PNN (UniProt Q9H307)	-0.043	-0.154	0.022	-0.05	0.012		-0.032	-0.08	-0.08	-0.008	-0.028	-0.344 (active)	-0.039	0.028	0.231	-0.098	0.034	-0.003	0.062	0.255
PYGB (UniProt P11216)	-0.305 (active)	-0.057	0.015	0.107	-0.045	-0.04	-0.005	0.013	-0.317 (active)	0	-0.358 (active)	0.02	-0.032	0.026	-0.007	0.014	0.026	-0.002	-0.042	0.035
PATL1 (UniProt Q86TB9)	-0.014	-0.201	-0.037	0.122	-0.139	-0.014	0.12	-0.339 (active)	-0.007	0.034				0.08	-0.013	-0.04	-0.002	0.039	-0.032	0.039
PSMC4 (UniProt P43686)	0	0.007	-0.056	0.06	-0.011	0.04	0.02	-0.02	0.087	0	-0.013	0.05	-0.019	-0.128	-0.037	-0.012	-0.076	0.001	0.052	0.117
PDE6D (UniProt O43924)	-0.165	0.001	0.079	-0.148	-0.202	-0.076	0.084		0.266	0.169	0.191	-0.238	0.011	0.385		0.565	0.109	-0.098	0.026	
PIK3CD (UniProt O00329)	-0.019	0.009	0.034	0.14		0.049	0.042	-0.029	0.033					-0.228	0.074		0.233	-0.11		0.031
POLR2M (UniProt Q6EEV4)	-0.03	-0.021	0.16	-0.078		-0.039	-0.04		-0.215		0.107	-0.016	-0.022	0.135		0.035	-0.024	-0.061	-0.003	-0.095
PURA (UniProt Q00577)	-0.064	0.03	-0.44	0.287	0.334	0.069	0.063	-0.143	0.108	-0.089	0.06	0.105	0.017	-0.382	-0.12	-0.06	-0.165	-0.012	0.335	0.207
PRG4 (UniProt Q92954)	0.08	-0.19	-0.014	0.023	0.098	0.167	-0.229	-0.114	-0.095	0.104	-0.05	0.065	0.258	0.203	0.068	-0.016	-0.145	0.004	0	
PDIK1L (UniProt Q8N165)	0.009	-0.082	-0.003	0.029		-0.094	0.085	0.039	0.166		-0.026	0.578 (active)	-0.037	0.05	0.13	0.034	0.086	0.017	-0.081	-0.152
